Reference: PubChem BioAssay AID1159580 (chemical genetic matrix, 2015)
“And” between values parts separate entries of the source, which are not always exact repeats. Identical values can stand only once. About 2,000 (36%) of roughly 5,500 compounds were called active. Not shown: some 18% with an inconclusive outcome. Cut-off read from the data, not from the text of the source: active = normalized growth mostly below about 0.91 (no sharp cut-off); inconclusive = no clear call, values can overlap the other calls; inactive = mostly above about 0.92. The list shows a part of the results.

Assay: chemical genetic growth profiling, strain panel (AID 1159580);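 note: tested at 20 µM; growth read once vehicle control cultures reached saturation at 30 °C; 1 = growth at the plate median or of vehicle wells; lower values mean less growth of the strain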
Conditions: S. cerevisiae deletion strains, growth OD
[1] = locus YJR075W, strain HOC1, stronger effect = lower value
[2] = locus YNL128W, strain TEP1, stronger effect = lower value
[3] = locus YNL322C, strain KRE1, stronger effect = lower value

Measured: normalized growth

COC(=O)/C=C/C(C)=C/C=C/C(C)=C/C=C/C=C(C)/C=C/C=C(C)/C=C/C(=O)O
inactive: locus YAL013W, strain DEP1, stronger effect = lower value 1 | locus YAL021C, strain ccr4, stronger effect = lower value 1.02 | locus YAL026C, strain drs2, stronger effect = lower value 1.02 | locus YAL030W, strain snc1, stronger effect = lower value 1.02 | locus YBL061C, strain skt5, stronger effect = lower value 1.04 | locus YBR009C, strain hhf1, stronger effect = lower value 1.02 | locus YBR021W, strain FUR4, stronger effect = lower value 1.03 | locus YBR023C, strain chs3, stronger effect = lower value 1.03 | locus YBR171W, strain sec66, stronger effect = lower value 1.03 | locus YBR229C, strain ROT2, stronger effect = lower value 1.02 | locus YBR231C, strain swc5, stronger effect = lower value 1.02 | locus YBR279W, strain paf1, stronger effect = lower value 0.988 | locus YCL011C, strain gbp2, stronger effect = lower value 1.02 | locus YCL016C, strain dcc1, stronger effect = lower value 1.02 | locus YCL029C, strain bik1, stronger effect = lower value 1.01 | locus YCL061C, strain MRC1, stronger effect = lower value 1.02 | locus YCL069W, strain vba3, stronger effect = lower value 1.02 | locus YCR088W, strain abp1, stronger effect = lower value 1.02 | locus YDL005C, strain med2, stronger effect = lower value 1.01 | locus YDL035C, strain GPR1, stronger effect = lower value 1.02 | locus YDL040C, strain nat1, stronger effect = lower value 1.01 | locus YDL074C, strain BRE1, stronger effect = lower value 1 | locus YDL101C, strain DUN1, stronger effect = lower value 1.02 | locus YDL134C, strain PPH21, stronger effect = lower value 1.04 | locus YDL185W, strain tfp1, stronger effect = lower value 1.02 | locus YDL192W, strain arf1, stronger effect = lower value 1.01 | locus YDR001C, strain nth1, stronger effect = lower value 1.03 | locus YDR069C, strain doa4, stronger effect = lower value 1.04 | locus YDR101C, strain arx1, stronger effect = lower value 0.997 | locus YDR137W, strain rgp1, stronger effect = lower value 1.05 | locus YDR150W, strain NUM1, stronger effect = lower value 1.02 | locus YDR159W, strain sac3, stronger effect = lower value 1.05 | locus YDR162C, strain NBP2, stronger effect = lower value 1.03 | locus YDR195W, strain ref2 0.993 | locus YDR297W, strain sur2, stronger effect = lower value 1.03 | locus YDR318W, strain mcm21, stronger effect = lower value 1 | locus YDR334W, strain swr1, stronger effect = lower value 1.02 | locus YDR335W, strain msn5, stronger effect = lower value 1.02 | locus YDR388W, stronger effect = lower value 0.998 | locus YDR392W, strain spt3, stronger effect = lower value 1.03 | locus YDR502C, strain sam2, stronger effect = lower value 1.01 | locus YEL003W, strain gim4, stronger effect = lower value 1.02 | locus YEL037C, strain rad23, stronger effect = lower value 1.02 | locus YEL061C, strain CIN8 (second series), stronger effect = lower value 1.01 | locus YEL061C, strain CIN8, stronger effect = lower value 1.01 | locus YER015W, strain faa2, stronger effect = lower value 1.02 | locus YER016W, strain bim1, stronger effect = lower value 1.01 | locus YER110C, stronger effect = lower value 0.989 | locus YER111C, strain swi4, stronger effect = lower value 1.02 | locus YER155C, strain BEM2 (second series), stronger effect = lower value 1.03 | locus YER155C, strain BEM2, stronger effect = lower value 0.994 | locus YER167W, strain BCK2, stronger effect = lower value 1.01 | locus YFR010W, strain ubp6, stronger effect = lower value 1.02 | locus YGL078C, strain dbp3, stronger effect = lower value 0.993 | locus YGL086W, strain mad1, stronger effect = lower value 0.986 | locus YGL167C, strain pmr1, stronger effect = lower value 1.03 | locus YGL173C, strain kem1, stronger effect = lower value 1.02 | locus YGL227W, strain vid30, stronger effect = lower value 1.03 | locus YGL240W, strain doc1, stronger effect = lower value 1.02 | locus YGL248W, strain PDE1, stronger effect = lower value 1.02 | locus YGL253W, strain hxk2, stronger effect = lower value 1.02 | locus YGR078C, strain PAC10, stronger effect = lower value 1.03 | locus YGR135W, strain pre9, stronger effect = lower value 1 | locus YGR252W, strain gcn5, stronger effect = lower value 0.983 | locus YHR013C, strain ard1, stronger effect = lower value 1.01 | locus YHR027C, strain rpn1, stronger effect = lower value 1.03 | locus YHR030C, strain SLT2, stronger effect = lower value 1.02 and 0.885 | locus YHR079C, strain IRE1 (second series), stronger effect = lower value 0.986 | locus YHR079C, strain IRE1, stronger effect = lower value 0.897 | locus YHR094C, strain hxt1, stronger effect = lower value 0.994 | locus YHR129C, strain ARP1, stronger effect = lower value 1.01 | locus YHR142W, strain chs7, stronger effect = lower value 1.03 | locus YHR200W, strain rpn10, stronger effect = lower value 1.01 | locus YIL066C, strain RNR3, stronger effect = lower value 1.03 | locus YIL073C, strain SPO22, stronger effect = lower value 1.01 | locus YIL125W, strain kgd1, stronger effect = lower value 0.997 | locus YIR030C, strain dcg1, stronger effect = lower value 0.995 | locus YJL092W, strain hpr5, stronger effect = lower value 1.03 | locus YJL095W, strain BCK1 (second series), stronger effect = lower value 1.02 | locus YJL095W, strain BCK1, stronger effect = lower value 1.04 and 0.924 | locus YJL115W, strain asf1, stronger effect = lower value 1.01 | locus YJL129C, strain trk1, stronger effect = lower value 1.02 | locus YJL134W, strain LCB3, stronger effect = lower value 1.01 | locus YJL154C, strain vps35, stronger effect = lower value 1.01 | locus YJL164C, strain tpk1, stronger effect = lower value 1.03 | locus YJL166W, strain qcr8, stronger effect = lower value 1.03 | locus YJL168C, strain set2, stronger effect = lower value 0.994 | locus YJL187C, strain SWE1 (second series), stronger effect = lower value 1.03 | locus YJL187C, strain SWE1, stronger effect = lower value 1.02 | locus YJR043C, strain POL32, stronger effect = lower value 1.03 | locus YJR066W, strain TOR1, stronger effect = lower value 0.898 | [1] 1.04 | locus YKL009W, strain mrt4, stronger effect = lower value 0.996 | locus YKL068W, stronger effect = lower value 1.01 | locus YKL085W, strain MDH1 (second series), stronger effect = lower value 0.989 | locus YKL085W, strain MDH1, stronger effect = lower value 0.989 | locus YKL160W, strain elf1, stronger effect = lower value 1.02 | locus YKL190W, strain CNB1, stronger effect = lower value 1.01 | locus YKR001C, strain vps1, stronger effect = lower value 1.01 | locus YKR026C, strain gcn3, stronger effect = lower value 1.02 | locus YKR091W, strain srl3, stronger effect = lower value 1.02 | locus YLL001W, strain dnm1, stronger effect = lower value 1.02 | locus YLL026W, stronger effect = lower value 1.02 | locus YLL041C, strain sdh2, stronger effect = lower value 1.02 | locus YLR027C, strain aat2, stronger effect = lower value 1.02 | locus YLR039C, strain RIC1, stronger effect = lower value 1.08 | locus YLR058C, strain SHM2, stronger effect = lower value 1.01 | locus YLR102C, strain apc9, stronger effect = lower value 0.988 | locus YLR221C, strain rsa3, stronger effect = lower value 1.02 | locus YLR258W, strain gsy2, stronger effect = lower value 1.02 | locus YLR262C, strain YPT6 (second series), stronger effect = lower value 1.06 | locus YLR262C, strain YPT6, stronger effect = lower value 1.04 | locus YLR268W, strain sec22, stronger effect = lower value 1.02 | locus YLR320W, strain mms22, stronger effect = lower value 1.04 | locus YLR330W, strain CHS5, stronger effect = lower value 1.02 | locus YLR342W, strain FKS1 (second series), stronger effect = lower value 1.01 | locus YLR342W, strain FKS1, stronger effect = lower value 1.03 | locus YLR357W, strain rsc2, stronger effect = lower value 1.02 | locus YLR370C, strain arc18, stronger effect = lower value 1.02 | locus YLR371W, strain rom2, stronger effect = lower value 0.988 | locus YLR384C, strain iki3, stronger effect = lower value 1.02 | locus YLR418C, strain cdc73, stronger effect = lower value 1.01 | locus YML016C, strain PPZ1, stronger effect = lower value 1.02 | locus YML032C, strain rad52, stronger effect = lower value 0.982 | locus YML120C, strain ndi1, stronger effect = lower value 1.02 | locus YML124C, strain tub3, stronger effect = lower value 0.996 | locus YMR058W, strain fet3, stronger effect = lower value 1.03 | locus YMR078C, strain ctf18, stronger effect = lower value 0.993 | locus YMR125W, strain sto1, stronger effect = lower value 1.01 | locus YMR129W, stronger effect = lower value 1.02 | locus YMR205C, strain PFK2, stronger effect = lower value 1.03 | locus YMR223W, strain ubp8, stronger effect = lower value 1.01 | locus YMR231W, strain pep5, stronger effect = lower value 1.01 | locus YMR263W, strain SAP30, stronger effect = lower value 1.02 | locus YMR307W, strain GAS1, stronger effect = lower value 1.04 | locus YNL067W, strain RPL9B, stronger effect = lower value 1.02 | locus YNL071W, strain lat1, stronger effect = lower value 1.02 | [2] 1.01 | locus YNL183C, strain NPR1, stronger effect = lower value 0.908 | locus YNL209W, strain ssb2, stronger effect = lower value 1.02 | locus YNL233W, strain BNI4, stronger effect = lower value 1.03 | locus YNL248C, strain rpa49, stronger effect = lower value 1.01 | locus YNL250W, strain rad50, stronger effect = lower value 0.986 | locus YNL271C, strain bni1, stronger effect = lower value 0.998 | locus YNL298W, strain CLA4, stronger effect = lower value 0.991 | locus YNL307C, strain MCK1, stronger effect = lower value 1 | locus YNL322C, strain KRE1 (second series), stronger effect = lower value 1.02 | [3] 1.01 | locus YNR049C, strain mso1, stronger effect = lower value 1.02 | locus YNR052C, strain pop2, stronger effect = lower value 0.998 | locus YOL006C, strain TOP1, stronger effect = lower value 1.11 | locus YOL012C, strain htz1 1.19 | locus YOL147C, strain pex11, stronger effect = lower value 0.996 | locus YOR001W, strain rrp6, stronger effect = lower value 1.02 | locus YOR061W, strain CKA2, stronger effect = lower value 1.02 | locus YOR069W, strain VPS5, stronger effect = lower value 1.01 | locus YOR070C, strain gyp1, stronger effect = lower value 1.02 | locus YOR080W, strain dia2, stronger effect = lower value 1.02 | locus YOR083W, strain WHI5, stronger effect = lower value 1.01 | locus YOR106W, strain vam3, stronger effect = lower value 1.02 | locus YOR136W, strain idh2, stronger effect = lower value 1 | locus YOR144C, strain elg1, stronger effect = lower value 1 | locus YOR184W, strain ser1, stronger effect = lower value 1.01 | locus YOR231W, strain MKK1, stronger effect = lower value 0.901 | locus YOR265W, strain rbl2, stronger effect = lower value 1.02 | locus YOR270C, strain vph1, stronger effect = lower value 0.954 | locus YOR290C, strain snf2, stronger effect = lower value 1.02 | locus YOR316C, strain cot1, stronger effect = lower value 0.989 | locus YPL051W, strain arl3, stronger effect = lower value 1.02 | locus YPL078C, strain atp4, stronger effect = lower value 1.02 | locus YPL106C, strain sse1, stronger effect = lower value 1.05 | locus YPL240C, strain hsp82, stronger effect = lower value 1.03 | locus YPL256C, strain CLN2, stronger effect = lower value 0.894 | locus YPR119W, strain clb2, stronger effect = lower value 1 | locus YPR141C, strain kar3, stronger effect = lower value 0.995 | locus YPR163C, strain tif3, stronger effect = lower value 1 | locus YPR167C, strain met16, stronger effect = lower value 0.996 | strain wtn01, stronger effect = lower value 1.01
active: locus YLR113W, strain HOG1, stronger effect = lower value 0.844

O=C(O)/C=C/C(=O)O
inactive: locus YAL040C, strain CLN3, stronger effect = lower value 1.02 | locus YCL061C, strain MRC1 (second series), stronger effect = lower value 1.01 | locus YDR363W, strain ESC2, stronger effect = lower value 1.01 | locus YER002W, strain NOP16, stronger effect = lower value 1.04 | [1] 1.01 | [2] 1.01 | locus YNL175C, strain NOP13, stronger effect = lower value 1.01 | locus YNL197C, strain WHI3, stronger effect = lower value 1 | locus YNL224C, strain SQS1, stronger effect = lower value 1 | [3] 1.02 | locus YOR083W, strain WHI5 (second series), stronger effect = lower value 1 | locus YPL055C, strain LGE1, stronger effect = lower value 1.02
